Compounds without any hit were thinned out: in the full panel of roughly 83,000, 20% have a hit.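 For each line, cells grew in 96-well plates with the test compound present at a single concentration for 48 hours.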 A number with no mark means an inactive call. Activity calls are given as the source filed them. How the source made its calls: active means growth percent below 10; inactive means the rest.

Our source for the growth values is PubChem BioAssay (NCI).

Holding throughout (experiment): NCI-60 one-dose screen, 48 h (100 = growth as untreated, 0 = no growth, -100 = all killed)
Holding throughout (details): 10 µM unless noted

For assay [1], the system named is NCI-H23 lung.
Assay [2] relates to NCI-H322M lung.
Assay [3] relates to HOP-62 NSCLC.
For assay [4], the system named is NCI-H460 lung.
The test system of assay [5] is HOP-92 NSCLC.
For assay [6], the system named is A549/ATCC NSCLC.
The subject of assay [7] is 786-0 renal.
For assay [8], the system named is DU-145 prostate.
Assay [9] relates to K-562 leukemia.
The test system of assay [10] is MALME-3M melanoma.
Assay [11] relates to MDA-MB-231 breast.
Assay [12] concerns RXF 393 renal.
The test system of assay [13] is SF-268 CNS.
The test system of assay [14] is SF-295 CNS.
Assay [15] deals with SF-539 CNS.
Assay [16] concerns UACC-257 melanoma.
Assay [17] relates to M14 melanoma.
In assay [18] the test system is HCT-15 colon.
For assay [19], the system named is COLO 205 colon.
Assay [20] deals with NCI-H522 lung.

In the case of `COc1cc(/C=C2\CN(C)C/C(=C\c3cc(CN4CCCCC4)c(O)c(OC)c3)C2=O)cc(CN2CCCCC2)c1O`, the growth in assay [1] was 34.2%; in assay [2] it was 43.1%; in assay [3], 65%; in assay [4] it was 0.801% (active); in assay [5], 51%; in assay [6], 45.7%. Further, the growth in [7] is 50.1%; in assay [8], 1.15% (active); in assay [9] it was 10.2%; in [10] it was 84.6%; in assay [11] it was 7.14% (active); in assay [12], 29.7%. Moreover, the growth in assay [13] was 41%; in [14] it was 91.7%; in assay [15], 48.6%; in assay [16], 76.9%; in assay [17] it was 70.3%; in assay [18], 18.6%.
Take `CCOC(=O)c1cc2c(n1Cc1ccccc1)-c1oncc1CCC2`: the growth in assay [1] is 88.3%; in [2], 107%; in assay [3] it was 77.9%; in [4] it was 97.3%; in [5], 86.3%; in assay [6], 59.2%. The growth in [7] was 102%; in assay [19], 69%; in assay [8], 114%; in assay [9] it was 24.1%; in assay [10], 39.2%; in assay [11], 74.4%. Further, the growth is 84.6% in assay [12]; 88.7% in assay [13]; 98.2% in assay [14]; 83.3% in [15]; 82.5% in assay [16]; 68% in [17]. Also, the growth in assay [18] is 45.7%.
Consider `Cc1ccc2cc3c(N)c4c(C)ccc(C)c4nc3nc2c1`, for which the growth in assay [1] is 89.4%; in assay [2] it was 72.4%; in [3], 76.3%; in assay [5] it was 29.4%; in assay [20], -23.9% (active); in assay [6], 45.1%. Moreover, the growth in assay [7] was 54.2%; in assay [19], -53.3% (active); in [8] it was 80.5%; in [9], -18.6% (active); in assay [10], -77% (active); in assay [11], 7.18% (active). The growth in assay [12] is 45.1%; in [13], 17.4%; in [14], -45.8% (active); in assay [15] it was -68% (active); in assay [16], -78.8% (active); in [17] it was -79.1% (active). Also, the growth in [18] is 10.8%.
For `CN=c1ccc2nc3ccc(N)cc3sc-2c1`, the growth was 13.3% in [1]; 42% in [2]; 29% in assay [3]; 27.6% in [4]; 53.5% in assay [5]; 9.37% (active) in [6]. The growth in assay [7] was 48.8%; in assay [19] it was 1.63% (active); in assay [8], 75.3%; in assay [9] it was 20.7%; in assay [10], -22.9% (active); in assay [11], 7.68% (active). The growth is 49.9% in assay [12]; 16.1% in assay [13]; -43.1% (active) in assay [14]; 12% in [15]; -19.3% (active) in assay [16]; 9.39% (active) in assay [17]. The growth in [18] is 30.3%.
In the case of `COc1cc2nc(NC3CCCC3)nc(NC3CCN(C(C)C)CC3)c2cc1OC`, the growth was 88.7% in assay [1]; 100% in assay [2]; 89.3% in assay [3]; 71.8% in assay [4]; 47.8% in assay [5]; 75.7% in assay [6]. In addition, the growth in assay [7] is 80.7%; in assay [8], 74.8%; in assay [9], -4.9% (active); in assay [10], 76.4%; in [11] it was 24.8%; in assay [12] it was 18%. The growth is 88.7% in assay [13]; 96.5% in assay [14]; 59.6% in assay [15]; 79.9% in [16]; -80.4% (active) in assay [17]; 79.2% in assay [18].
`COc1ccc(-c2cn[nH]c2-c2cc(OC)c(OC)c(OC)c2)cc1OCc1ccccc1`: the growth in [1] was 33.2%; in assay [2] it was 49.1%; in assay [3], 27.7%; in assay [4] it was 12.2%; in assay [5], 31.4%; in assay [7], 21.5%. Besides, the growth is 104% in [19]; 65.2% in assay [8]; 36.6% in assay [10]; 46.1% in assay [11]; 27% in assay [13]; -1.63% (active) in [14]. The growth in assay [15] is -19.8% (active); in assay [16] it was 47.6%; in assay [17] it was 10.7%; in assay [18], 23.7%.
Take `O=C(CSc1ncccc1C(=O)O)Nc1ccc(Oc2ccccc2)cc1`: the growth in assay [1] is 104%; in [2] it was 99%; in assay [3], 93.8%; in assay [4], 102%; in assay [5] it was 102%; in [6], 98%. The growth in [7] is 99.8%; in assay [19] it was 108%; in assay [8], 110%; in assay [9], 94.4%; in assay [10] it was 99.3%; in assay [11] it was 124%. In addition, the growth in assay [12] is 107%; in assay [13], 105%; in assay [15] it was 106%; in [16] it was 100%; in [17], 98.7%; in assay [18], 104%.
As to `COc1cc(/C=C/C(=O)c2ccc(Nc3nc(NCCO)nc(N4CCOCC4)n3)cc2)cc(OC)c1OC`, the growth is 15.7% in assay [1]; 30.9% in assay [2]; 34.3% in [3]; -20.8% (active) in assay [4]; 39.7% in [5]; 14.4% in assay [6]. Further, the growth in assay [7] was 16.9%; in assay [8], 17.9%; in [9], 10.7%; in assay [10] it was 40%; in [11], 32.9%; in assay [12], 6.75% (active). Also, the growth in [13] is 17.5%; in [14], 66.6%; in assay [15] it was -5.44% (active); in assay [16], 48.8%; in [17], 26.8%; in assay [18], 2.16% (active).
